Test results as given in PubChem BioAssay.
The source made the active and inactive calls.

How the values were obtained:
Albumin (Bos taurus) = Albumin (Bos taurus) (UniProt P02769); assay: bovine serum albumin binders on microarray, profiling panel, artefact control for SMM control protein annotation, biochemical, small-molecule microarray, Alexa647 label, 635/667 nm fluorescence (AID 1118); conditions: BSA-A647 binding, fluorescence 635 nm, higher = more signal;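 also: score merges 667 nm emission intensity and signal-to-noise per printed compound spot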
Chain of Albumin (Bos taurus) (P02769 whole entry, looked up): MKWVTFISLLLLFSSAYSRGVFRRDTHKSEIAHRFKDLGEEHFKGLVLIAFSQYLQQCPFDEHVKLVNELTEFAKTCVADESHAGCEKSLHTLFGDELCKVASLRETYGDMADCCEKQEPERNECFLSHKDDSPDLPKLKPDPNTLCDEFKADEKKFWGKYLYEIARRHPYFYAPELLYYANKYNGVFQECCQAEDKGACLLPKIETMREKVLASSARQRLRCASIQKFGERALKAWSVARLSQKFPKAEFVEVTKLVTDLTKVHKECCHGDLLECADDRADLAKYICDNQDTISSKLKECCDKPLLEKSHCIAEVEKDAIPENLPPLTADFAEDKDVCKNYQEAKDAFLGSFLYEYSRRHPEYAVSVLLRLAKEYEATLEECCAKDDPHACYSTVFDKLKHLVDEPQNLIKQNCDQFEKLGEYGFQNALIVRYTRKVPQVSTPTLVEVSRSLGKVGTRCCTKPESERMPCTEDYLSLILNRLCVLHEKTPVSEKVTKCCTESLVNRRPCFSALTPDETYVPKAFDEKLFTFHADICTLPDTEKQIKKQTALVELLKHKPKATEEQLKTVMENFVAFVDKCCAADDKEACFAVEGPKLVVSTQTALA

[1] = small-molecule microarray binders of probe aXIP, primary screen, biochemical, NeuroSMM set, 635/667 nm fluorescence (AID 1119); conditions: higher = more signal, called active from +8 up or from −8 down;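 also: probe is the protein aXip251-270 applied at 1 µg/mL to compound-printed slides; binding of probe to printed compounds measured as 667 nm fluorescence plus signal to noise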
[2] = small-molecule binders of probe aNOTCH3, primary screen, biochemical, small-molecule microarray, 635/667 nm fluorescence (AID 1120); conditions: higher = more signal;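 also: probe is a biotin-tagged antibody raised against NOTCH3 rather than NOTCH3 protein; score merges spot fluorescence near 667 nm with spot signal to noise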
[3] = small-molecule binders of probe aNOTCH2, primary screen, biochemical, small-molecule microarray, 635/667 nm fluorescence (AID 1121); conditions: higher = more signal;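 also: score merges feature fluorescence read at 667 nm with its signal to noise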
[4] = target: Carbonic anhydrase 2 (Homo sapiens) (UniProt P00918); assay: CAII small-molecule binders, profiling panel, biochemical, small-molecule microarray, Alexa647-labelled CAII (AID 1122); conditions: CAII-A647 binding fluorescence, higher = more signal
[5] = COS7 lysate on small-molecule microarray, probe aHis, 635 nm (AID 1123); conditions: COS7 cell lysate, fluorescence, higher = more signal;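 also: z-score combines 667nm fluorescence intensity with signal-to-noise per printed compound spot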
[6] = compound binding in COS7 lysate, probe aLAP1, primary screen, cell lysate, small-molecule microarray (AID 1124); conditions: probe aLAP1, fluorescence, higher = more signal;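 also: lysate comes from COS7 cells expressing LAP1 and is applied at 0.3 µg/mL; score merges spot fluorescence near 667 nm with signal-to-noise over triplicate slides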
Sam68 (KHDRBS1) = assay: Sam68 small-molecule binders, primary screen, biochemical, small-molecule microarray, 635 nm fluorescence (AID 1125); conditions: small-molecule microarray binding, higher = more signal;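 also: score merges 667 nm channel intensity with signal to noise over triplicate slides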
[7] = system: Chordin-like protein 2 (CHRDL2); assay: CHRDL2 small-molecule binders, primary screen, biochemical, small-molecule microarray, 635 nm fluorescence (AID 1126); conditions: small-molecule microarray binding, fluorescence 635 nm; higher = more signal;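 also: printed compound slides probed with Chrdl2 protein at 4 µg/mL for 1 h at 4 C; score merges 667 nm emission intensity with signal to noise over three replicate slides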
[8] = target: Concanavalin-A (Canavalia ensiformis) (UniProt P02866); assay: ConA small-molecule binders, primary screen, artefact control for SMM control protein annotation, biochemical, small-molecule microarray, Alexa647 label, 635 nm (AID 1127); conditions: ConA-A647 binding fluorescence, higher = more signal;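 also: z combines 667 nm emission intensity with signal-to-noise across three replicate slides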
Chain of Concanavalin-A (Canavalia ensiformis) (P02866 whole entry, looked up): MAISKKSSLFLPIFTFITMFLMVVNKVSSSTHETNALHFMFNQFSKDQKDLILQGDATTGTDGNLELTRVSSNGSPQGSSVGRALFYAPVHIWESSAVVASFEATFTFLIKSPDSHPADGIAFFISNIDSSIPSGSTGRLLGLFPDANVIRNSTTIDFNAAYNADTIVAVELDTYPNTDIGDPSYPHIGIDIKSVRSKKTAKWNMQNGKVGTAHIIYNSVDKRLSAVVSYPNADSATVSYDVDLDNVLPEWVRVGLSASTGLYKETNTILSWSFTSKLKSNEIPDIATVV

[9] = anti-His antibody binders, primary screen, artefact control for SMM control protein annotation, biochemical, small-molecule microarray, 635 nm fluorescence (AID 1128); conditions: anti-His Alexa647 antibody binding, higher = more signal;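 also: score merges feature fluorescence with signal-to-noise for each printed compound spot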
[10] = system: Human papillomavirus type 1a E7 protein (residues 1-88); assay: HPV1a E7 small-molecule binders, primary screen, biochemical, small-molecule microarray, residues 1-88, 635 nm (AID 1129); conditions: small-molecule microarray binding, fluorescence 635 nm; higher = more signal
[11] = target: Focal adhesion kinase 1 (Homo sapiens) (UniProt Q05397); assay: small-molecule microarray binders of FAK, primary screen, biochemical, 635/667 nm fluorescence, BSA, DTT (AID 1130); conditions: PTK2 binding, 635 nm fluorescence, higher = more signal;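 also: composite of spot emission at 667 nm and signal to noise over triplicate slides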
Chain of Focal adhesion kinase 1 (Homo sapiens) (Q05397 whole entry, looked up): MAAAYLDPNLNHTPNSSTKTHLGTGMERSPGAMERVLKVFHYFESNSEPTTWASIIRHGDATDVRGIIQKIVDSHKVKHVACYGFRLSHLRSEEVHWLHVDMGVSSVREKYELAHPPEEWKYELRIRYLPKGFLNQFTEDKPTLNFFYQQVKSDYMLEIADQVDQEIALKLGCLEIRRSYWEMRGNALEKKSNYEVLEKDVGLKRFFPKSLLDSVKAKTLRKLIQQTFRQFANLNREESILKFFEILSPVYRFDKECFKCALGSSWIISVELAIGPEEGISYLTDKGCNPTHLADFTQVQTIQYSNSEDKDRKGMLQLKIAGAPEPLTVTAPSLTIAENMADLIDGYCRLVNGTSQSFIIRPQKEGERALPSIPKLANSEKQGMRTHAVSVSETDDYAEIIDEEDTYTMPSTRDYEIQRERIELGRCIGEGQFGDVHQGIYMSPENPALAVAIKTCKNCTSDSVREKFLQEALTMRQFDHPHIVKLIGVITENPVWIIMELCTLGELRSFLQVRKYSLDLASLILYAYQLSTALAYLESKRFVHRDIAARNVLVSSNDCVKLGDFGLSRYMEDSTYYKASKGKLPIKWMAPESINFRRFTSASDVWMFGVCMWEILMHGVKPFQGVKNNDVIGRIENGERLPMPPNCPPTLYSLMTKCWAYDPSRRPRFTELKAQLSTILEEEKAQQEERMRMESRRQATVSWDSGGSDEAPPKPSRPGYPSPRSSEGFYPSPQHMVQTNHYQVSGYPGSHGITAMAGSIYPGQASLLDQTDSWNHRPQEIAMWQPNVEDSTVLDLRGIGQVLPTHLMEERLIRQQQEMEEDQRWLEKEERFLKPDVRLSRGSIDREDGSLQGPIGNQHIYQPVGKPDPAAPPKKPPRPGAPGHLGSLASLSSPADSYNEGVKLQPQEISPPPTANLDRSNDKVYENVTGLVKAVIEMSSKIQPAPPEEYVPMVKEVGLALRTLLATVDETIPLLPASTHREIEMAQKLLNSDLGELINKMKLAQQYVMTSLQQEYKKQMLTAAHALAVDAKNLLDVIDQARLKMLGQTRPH

[12] = system: Fibrinogen (Alexa647-labelled); assay: fibrinogen binders on compound microarrays, profiling panel, artefact control for SMM control-protein annotation, biochemical, small-molecule microarray, 635/667 nm fluorescence (AID 1131); conditions: fibrinogen-A647 binding fluorescence, higher = more signal;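 also: z-score merges 667 nm fluorescence with per-spot signal-to-noise over triplicate slides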
[13] = target: Follistatin (Homo sapiens) (UniProt P19883); assay: follistatin binders on small-molecule microarrays, primary screen, biochemical, small-molecule microarray, 635/667 nm fluorescence (AID 1132); conditions: FST binding, 635 nm fluorescence, higher = more signal
Chain of Follistatin (Homo sapiens) (P19883 whole entry, looked up): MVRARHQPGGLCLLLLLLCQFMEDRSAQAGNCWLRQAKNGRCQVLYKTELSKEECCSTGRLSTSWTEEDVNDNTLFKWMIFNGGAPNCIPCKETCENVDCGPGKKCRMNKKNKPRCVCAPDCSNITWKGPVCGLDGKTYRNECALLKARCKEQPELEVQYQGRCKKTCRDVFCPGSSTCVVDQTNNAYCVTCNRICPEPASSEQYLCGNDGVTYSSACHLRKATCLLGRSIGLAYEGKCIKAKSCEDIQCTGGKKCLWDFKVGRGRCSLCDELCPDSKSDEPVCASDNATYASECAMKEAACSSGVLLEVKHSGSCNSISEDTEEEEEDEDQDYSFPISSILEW

[14] = target: Fibroblast growth factor 2 (Homo sapiens) (UniProt P09038); assay: FGF2 binders on small-molecule microarrays, primary screen, biochemical, small-molecule microarray, 635/667 nm fluorescence (AID 1133); conditions: small-molecule microarray binding, FGF2, fluorescence 635/667; higher = more signal
Chain of Fibroblast growth factor 2 (Homo sapiens) (P09038 whole entry, looked up): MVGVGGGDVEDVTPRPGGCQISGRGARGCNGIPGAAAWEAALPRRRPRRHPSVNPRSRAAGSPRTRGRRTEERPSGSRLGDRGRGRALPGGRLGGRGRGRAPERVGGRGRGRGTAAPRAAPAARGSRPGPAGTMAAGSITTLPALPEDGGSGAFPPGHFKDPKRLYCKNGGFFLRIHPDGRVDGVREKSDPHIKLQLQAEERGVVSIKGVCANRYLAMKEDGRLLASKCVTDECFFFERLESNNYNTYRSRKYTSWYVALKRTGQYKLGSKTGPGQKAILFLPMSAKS

[15] = mitochondrial membrane potential change in A549 cells, profiling panel, cell-based, JC-1 fluorescence, basal, 24 h, 100 nL (AID 1138); conditions: higher = more signal;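 also: A549 lung adenocarcinoma cells under basal conditions with no added stimulus; test concentration not given here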
Lefty1 = Lefty1 binders on small-molecule microarrays, primary screen, biochemical, small-molecule microarray, 635/667 nm fluorescence (AID 1139); conditions: small-molecule microarray binding, fluorescence 635/667; higher = more signal
[16] = system: wheat germ agglutinin (Triticum aestivum), Alexa647-labelled; assay: wheat germ agglutinin binders on compound microarrays, profiling panel, artefact control for SMM control-protein annotation, biochemical, small-molecule microarray, 635/667 nm fluorescence (AID 1140); conditions: WGA-A647 binding, 635 nm fluorescence, higher = more signal;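 also: score merges 667 nm feature emission with signal to noise over triplicate slides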
[17] = target: Luciferin 4-monooxygenase (Photinus pyralis) (UniProt P08659); assay: firefly luciferase enzyme inhibitors, primary screen, biochemical, luminescence, purified enzyme, 2006 set (AID 1141); conditions: SteadyGlo luminescence, 30 min, higher = more signal, called active from +8 up or from −8 down;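 also: cell-free assay with purified firefly luciferase at 100 ng per well in PBS; test concentration not given here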
Chain of Luciferin 4-monooxygenase (Photinus pyralis) (P08659 whole entry, looked up): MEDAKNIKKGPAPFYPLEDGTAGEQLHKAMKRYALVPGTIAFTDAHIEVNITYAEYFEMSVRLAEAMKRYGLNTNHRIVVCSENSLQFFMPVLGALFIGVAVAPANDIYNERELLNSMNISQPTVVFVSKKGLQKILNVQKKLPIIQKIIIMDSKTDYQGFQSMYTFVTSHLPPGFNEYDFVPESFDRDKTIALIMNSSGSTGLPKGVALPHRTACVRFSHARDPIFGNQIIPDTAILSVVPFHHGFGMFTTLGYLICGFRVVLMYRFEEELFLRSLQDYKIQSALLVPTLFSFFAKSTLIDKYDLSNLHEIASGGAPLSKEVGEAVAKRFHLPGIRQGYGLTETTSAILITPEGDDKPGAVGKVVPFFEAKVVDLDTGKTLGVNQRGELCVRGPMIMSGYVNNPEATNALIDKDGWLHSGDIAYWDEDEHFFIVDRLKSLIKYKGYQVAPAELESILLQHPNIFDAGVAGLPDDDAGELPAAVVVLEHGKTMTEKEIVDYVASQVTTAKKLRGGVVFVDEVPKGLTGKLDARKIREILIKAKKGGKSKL

Compound	composite z-score (Albumin (Bos taurus))	composite Z-score [1]	composite z-score [2]	composite z-score [3]	composite z-score [4]	composite z-score [5]	composite z-score [6]	composite z-score (Sam68 (KHDRBS1))	composite z-score [7]	composite z-score [8]	composite z-score [9]	composite z-score [10]	composite z-score [11]	composite z-score [12]	composite z-score [13]	composite z-score [14]	z-score [15]	composite z-score (Lefty1)	composite z-score [16]	z-score [17]
COCCOC(=O)N1C(=O)[C@@]2(c3cc(C#CCCO)ccc31)[C@H](C(=O)Nc1nc3ccccc3s1)[C@H]1C(=O)O[C@H](c3ccccc3)[C@H](c3ccccc3)N1[C@@H]2c1ccc(O)cc1	-0.767	0.326 (inactive)	0.177	0.0687	0.473	2.08	0.799	1.31	0.791	1.17	2.54	1.24	0.978	0.919	1.38	1.28	-0.137	1.05	0.777	0.57 (inactive)
O=C1NC(=O)C2C1C=CC(C(O)c1ccco1)N2Nc1ccc(Cl)cc1Cl (stereo not given)	0.78	0.731 (inactive)	-0.0967	-0.153	0.794	1.28	0.317	-0.0532	0.167	0.321	0.478	0.944	-0.367	-0.468	1.13	-0.311	-0.553	0.121	0.673	-0.512 (inactive)
COC(=O)C1=CC(CCCO)=CC(c2ccc(CN3CCCC3)cc2)N(Cc2cccc(OC(F)(F)F)c2)C=C1C(=O)OC (stereo not given)	0.996	0.29 (inactive)	0.133	-0.0502	0.387	2.21	0.612	1.3	-0.551	1.11	1.6	1.11	0.875	1	0.325	-0.292	2.87	0.279	1.11	-3.06 (inactive)
CC1CC/C=C\[C@H]2OC34C=CCN(C(C)C)C(=O)[C@H]3N(CCO)C(=O)[C@@H]4C2C(=O)O1 (stereo not given in full)	-0.935	-0.0467 (inactive)	-0.312	-0.125	0.933	-0.31	0.492	-0.175	-1.26	-1.8	-0.567	-0.724	-0.301	-1.41	-1.27	-1.03	0.193	-0.445	-0.748	-0.886 (inactive)
C#CCN([C@@H](Cc1ccccc1)C(=O)OC)[C@@H](/C=C/C1CC1)[C@H](O)Cc1ccccc1	0.801	-0.275 (inactive)	-0.0984	-0.208	-0.321	-0.0769	0.868	-0.326	1.16	-1.5	-0.429	-0.515	-0.157	-0.873	0.722	-0.0248	3.45	0.166	0.0211	0.412 (inactive)
COC(=O)[C@@]1(Cc2ccc(F)cc2)[C@H]2c3cc(C(=O)N(C)C)n(CCc4ccc(OC)c(Br)c4)c3C[C@H]2CN1C(=O)c1ccccc1	0.939	0.562 (inactive)	0.613	0.363	0.487	1.44	0.0915	-0.111	-0.66	0.793	1.18	0.902	0.178	0.626	-0.0313	-0.433	-0.638	-0.337	0.187	-0.499 (inactive)
